# Bioassay records from PubChem BioAssay.
# Only some compounds are listed: those with a hit (about 5.2% of all), similar ones and a draw of the others.
# Coupling enz = coupling enzyme interference in Giardia aldolase counter-screen. coupling enzyme system counterscreen, AmpLite Red fluorescence. activity change, negative = inhibition, % at 58.2 µM, hits read low. 290,000 compounds, 0.67% hits; in the data active = activity change below about -30%
#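 Activity here indicates interference with the coupling reaction, not aldolase inhibition. Compounds at 57.5 uM final met coupling enzymes for 10 min at RT; substrate and AmpLite Red detection followed, with a 525/598 nm fluorescence read after 20 min.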
# Tau ThT inhib = tau fibrillization inhibition (ThT binding); Potency, µM (top dose mostly 57.4 µM), for the others: top-dose activity, negative = inhibition, hits mostly inhibitors; recombinant tau K18 P301L, heparin-induced fibrillization, ThT fluorescence; AID 1460; P10636; 270,000 compounds, 2.1% hits; note: potency is the fitted concentration of half-maximal effect; nearly all actives have a fitted effect of over 55% in size
# Target sequence (P10636 561-689 P618L limits assumed): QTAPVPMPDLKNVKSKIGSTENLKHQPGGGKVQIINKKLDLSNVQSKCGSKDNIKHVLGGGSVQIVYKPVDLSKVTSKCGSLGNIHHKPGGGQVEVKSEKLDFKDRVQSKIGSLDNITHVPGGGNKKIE
#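 Aggregation was driven by heparin (20 uM final) acting on recombinant tau […] bearing P301L in 100 mM sodium acetate pH 7; fibrils were detected with Thioflavin T.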
# Tau FP inhib = inhibitors of human tau fibril formation; K18 P301L tau heparin fibrillization, Alexa594 FP, 6 h; Potency, µM (top dose mostly 57.7 µM), for the others: at the top dose activity, negative = inhibition, hits mostly inhibitors; 280,000 compounds, 0.39% hits; P10636; note: potency is the fitted concentration of half-maximal effect; nearly all actives have a fitted effect of over 55% in size
#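 Compound effects on tau fibrillization are measured by Alexa 594 fluorescence polarization (ex 555, em 632 nm). K18 P301L tau is used at 15 uM with 0.24 uM labeled tracer, and 20 uM heparin induces aggregation over 6 hr at 37 C.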
# Tau fluor counter = counter-screen for tau fibril formation inhibitors; Potency, µM (top dose mostly 57.7 µM), without a hit: at the top dose activity change, negative = decrease; 280,000 compounds, 0.93% hits; tau K18 P301L Alexa594 fluorescence, heparin fibrillization; note: potency is the fitted concentration of half-maximal effect; nearly all actives have a fitted effect of over 55% in size
#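 Human tau K18 P301L (15 uM unlabeled, 0.24 uM Alexa 594-labeled) in 100 mM sodium acetate pH 7 with 20 uM heparin, 6 hr at 37 C. ThT 30 uM added, 1 hr ambient; Alexa 594 FP and total fluorescence read at 555/632 nm.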
# Sfp inh = inhibitors of Bacillus subtilis Sfp phosphopantetheinyl transferase; Q9F4F7; Biochemical Sfp PPTase activity, qHTS; Potency, µM, without a hit: largest response in the series, negative = inhibition, usual class: inhibitors; 310,000 compounds, 3.5% hits;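 note: the enzyme is Sfp with the accession as filed and its product quenches rhodamine fluorescence; potency is the fitted concentration of half-maximal effect; 0% = enzyme reaction without inhibitor and -100% = no enzyme wells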
#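 Fluorescence-quenching assay with 15 nM Sfp, 5 uM rhodamine-CoA and 12.5 uM BHQ-2-labelled ybbR peptide in pH 7.6 Hepes/MgCl2 buffer. Enzyme was pre-incubated with compound for 15 min at room temperature. Rate was taken from the 30-min fluorescence change (525/598 nm).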
# The depositor's hits bear a star; ? = inconclusive; . = no result given; ! = not confirmed by another sample; [ ] = dose if it differs, or a comment. Unless noted, calls come from the whole dose curve; as a rule, active = well fitted curve in the direction sought with a large enough effect; inconclusive = small, poorly fitted or top-dose-only effect, or another doubt; inactive = no such curve, though single readings can be large; an effect the other way counts as inactive or inconclusive. Unless noted, % is set by controls: 0 for no effect and ±100 for the full control effect.
SMILES,Coupling enz,Tau ThT inhib,Tau FP inhib,Tau fluor counter,Sfp inh
Cc1ccc(S(=O)(=O)N(C(=O)c2ccco2)c2cc3sc(=O)oc3c3ccccc23)cc1,-14.7,14.1µM*,22.4µM*,?,8.91µM*
O=C1OC(C2=CCCCC2)=NC12CC2,2.4,-3.6%[11.5 µM],2.9%[11.6 µM],-6.9%[11.6 µM],14.3%
CCN(CC)C(=S)NC(=O)c1cccnc1,0.1,3.0%,1.7%,1.6%,50.1µM*
O=C(NC(=S)Nc1cc(S(=O)(=O)N2CCOCC2)ccc1N1CCOCC1)c1ccco1,-2.7,4.7%,0.7%,-7.4%,10.4%
COc1cccc2c1C(=O)c1c(O)c3c(c(O)c1C2=O)C[C@@](O)(C(C)=O)C[C@@H]3O[C@H]1C[C@H](N)[C@H](O)[C@H](C)O1,-51.8*!,3.98µM*,25.1µM*,-10.0%,50.1µM*!
CCOC(=O)c1cccc(NC(=O)c2cc(-c3ccc(Cl)s3)nc3ccccc23)c1,.,10.7%,?,-13.9%,.
CCOC(=O)c1cc(OC(=O)c2cc(Cl)ccc2OC)n(-c2ccccc2)n1,.,-16.9%,-2.2%,-15.7%,.
CCCNC(=O)c1ccc(N2CCC3(CC2)CC(c2ccccc2)=NO3)c(NC(=O)c2ccc(Br)cc2)c1,2.1,.,.,.,20.2%
O=C(CSc1ccc(-c2ccccc2)nn1)N1CCN(c2ccccc2)CC1,-9.7,-10.6%,-0.1%,-10.4%,79.4µM*
CC1CCN(S(=O)(=O)c2ccc3nc(NCc4ccc(F)cc4)ccc3c2)CC1,.,-0.4%,?,?,.
CCCCCCCCCCCCC/C=C/[C@@H](O)[C@H](CO)NC(C)=O,.,3.3%,8.0%,-1.7%,24.6%
CCCCCc1ccc(OCCCC[n+]2cccc(C)c2)c(CCCCC)c1,0.2,?,1.1%,5.7%[2.34 µM],-8.4%
O=C(Nc1ccc(N=Nc2ccccc2)cc1)c1cccc(Cl)c1,-1.5,3.16µM*,1.1%,-8.5%,5.6%
O=C(O)/C=C\C(=O)Nc1ccc(N2CCN(c3ccc(Cl)c(Cl)c3)CC2)cc1,3.1,2.24µM*,?,?,-20.6%
Cc1cccc(NC(=O)CSCc2nc3c(nnn3Cc3ccc(F)cc3)c(=O)[nH]2)c1C,2.6,12.4%,3.1%,11.8%,-13.4%
Cc1ccc(N=Cc2cccc(O)c2O)c(C)c1,-28.1,3.16µM*,8.91µM*,?,3.55µM*
CCc1ccc(NC(=O)c2ccc3c(c2)C(=O)N(Cc2ccco2)C3=O)cc1,-1.9,?,10.2%,-16.7%,39.8µM*
O=S(=O)(c1ccc(Br)cc1)c1nc(-c2cccs2)oc1SCc1ccc(F)cc1,.,-6.3%,-8.4%,-28.1%,.
CCC(C)(C)c1ccc(Oc2cccc(C(=O)O)c2)cc1,17.7,-9.4%,2.8%,-9.4%,18.2%
CC(Oc1ccccc1)C(=O)Nc1c(C(=O)Nc2cccc(F)c2)oc2ccccc12 (centres undefined),.,10.0%,10µM*,?,.
COc1cc2c(cc1OC)C(c1cc3cc(OC)c(OC)cc3[nH]c1=O)N(C(=O)C1CC1)CC2 (centres undefined),-16.0,-15.5%,-10.3%,-8.3%,50.1µM*
Cc1ncc(CO)c(/C=N/NC(=O)c2ccc(O)cc2)c1O,0.3,-4.2%,2.2%,-4.0%,-3.7%
